# Measured values taken from article PMC4336329 (PLoS ONE, 2015).
# In all, about 310,000 compounds went through this assay and about 14,000 (4.5%) showed an effect of 50% or more. Effects have a minus sign here. Only a selection was taken, and strong results are over-represented in it overall.
# Biological target: human ether-à-go-go-related gene (hERG) potassium channel (human, UniProt Q12809)
# Test: primary screen, population patch clamp on CHO cells stably expressing hERG; higher = less effect of the substance
# 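Also: peak tail current of the secondary pulse compared with the same well before compound.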
# Sequence of human ether-à-go-go-related gene (hERG) potassium channel (Q12809 whole entry, looked up): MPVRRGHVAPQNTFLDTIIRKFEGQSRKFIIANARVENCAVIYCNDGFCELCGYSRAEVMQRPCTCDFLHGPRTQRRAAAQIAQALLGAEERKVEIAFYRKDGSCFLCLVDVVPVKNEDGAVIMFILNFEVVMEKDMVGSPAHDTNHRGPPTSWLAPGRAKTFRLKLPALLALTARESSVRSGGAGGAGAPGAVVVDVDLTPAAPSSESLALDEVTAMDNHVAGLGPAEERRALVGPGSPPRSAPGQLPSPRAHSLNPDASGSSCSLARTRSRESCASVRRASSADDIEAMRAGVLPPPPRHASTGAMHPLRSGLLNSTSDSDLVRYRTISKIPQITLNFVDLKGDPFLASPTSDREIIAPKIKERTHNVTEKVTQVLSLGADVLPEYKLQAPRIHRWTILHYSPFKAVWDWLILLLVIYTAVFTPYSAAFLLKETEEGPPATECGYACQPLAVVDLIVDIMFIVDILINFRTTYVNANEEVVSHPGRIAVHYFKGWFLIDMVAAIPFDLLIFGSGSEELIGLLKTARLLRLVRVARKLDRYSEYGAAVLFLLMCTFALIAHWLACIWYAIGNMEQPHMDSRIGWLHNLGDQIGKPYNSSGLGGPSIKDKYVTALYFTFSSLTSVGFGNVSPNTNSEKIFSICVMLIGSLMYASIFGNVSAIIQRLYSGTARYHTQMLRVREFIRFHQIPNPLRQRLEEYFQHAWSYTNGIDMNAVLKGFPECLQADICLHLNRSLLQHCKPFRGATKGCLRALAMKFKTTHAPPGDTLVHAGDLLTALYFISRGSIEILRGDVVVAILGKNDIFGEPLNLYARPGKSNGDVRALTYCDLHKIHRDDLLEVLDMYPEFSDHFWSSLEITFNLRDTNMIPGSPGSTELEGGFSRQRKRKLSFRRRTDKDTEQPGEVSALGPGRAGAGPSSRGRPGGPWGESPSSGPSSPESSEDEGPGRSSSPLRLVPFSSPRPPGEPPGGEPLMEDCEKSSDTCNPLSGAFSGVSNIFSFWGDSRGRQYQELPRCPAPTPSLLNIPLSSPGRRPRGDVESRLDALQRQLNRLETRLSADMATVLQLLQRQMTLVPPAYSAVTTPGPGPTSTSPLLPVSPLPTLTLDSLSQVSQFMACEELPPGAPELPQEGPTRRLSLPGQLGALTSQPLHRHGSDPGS
row,Compound,"hERG current change (%, negative = inhibition) at 10uM"
1,COc1ccc(-c2noc(N3CCC(C(=O)Nc4ccccc4Cl)CC3)n2)cc1,10.8%
2,O=C(CCCN1C(=O)c2cccc3cccc(c23)C1=O)N1CCN(c2ccc(F)cc2)CC1,-1.91%
3,O=C(CSc1nnc(CN2CCOCC2)n1-c1ccc(Cl)cc1)Nc1ccc2c(c1)OCO2,-9.87%
4,O=C1c2ccccc2C(=O)N1CCc1nn[nH]n1,17%
5,CCOc1ccc(CNC(=O)C(=O)c2cn(CC(=O)N3CCOCC3)c3ccccc23)cc1OC,17.1%
6,COc1ccccc1CC(=O)N1CCOCC1,21%
7,Cc1cccn2c(=O)c(/C=C(\C#N)C(=O)NCc3ccco3)c(N3CCOCC3)nc12,-50.9%
8,O=C(O)C(=O)O.O=C(c1ccc(F)cc1)N1CCN(C2CC3CCC2C3)CC1 (stereo not shown),-2.85%
9,COc1cccc(CNn2c(-c3cccc(C)c3)nc3ccccc3c2=O)c1,-9.77%
10,Nc1nc(Sc2c([N+](=O)[O-])cc(C(F)(F)F)cc2[N+](=O)[O-])n[nH]1,3.04%
11,CC(C)(CNC(=O)c1cccc(NS(=O)(=O)c2ccc(Br)cc2)c1)N1CCOCC1,-33.7%
12,O=C(Nc1ccc(N2CCN(C(=O)c3ccco3)CC2)c(Cl)c1)c1c(F)c(F)c(F)c(F)c1F,-32.1%
13,CCc1ccc(CNc2ccc3c(c2)ncn3C(C)(C)C)cc1,-36.1%
14,CCCCc1cc(=O)oc2cc(OCC(=O)N3C[C@H]4C[C@@H](C3)c3cccc(=O)n3C4)c(Cl)cc12,-62.5%
15,Cc1nc(SCC(=O)NCc2ccco2)nc(C)c1C,-6.76%
16,O=C(CCNC(=O)C1CCN(S(=O)(=O)c2ccccc2)CC1)Nc1cccc(C(F)(F)F)c1,-45.1%
17,CCN(CC)S(=O)(=O)c1ccc2c(c1)nc(SCc1nc3ccsc3c(=O)[nH]1)n2CC,-30.8%
18,Cl.O=C(CCN1CCCCCC1)Nc1cccc(F)c1,-23.6%
19,O=C(CNC(=O)c1ccc(Cl)cc1Cl)OCN1C(=O)c2ccccc2C1=O,3.68%
20,O=C(CSc1nncn1-c1ccccn1)Nc1ccccc1Cl,4.16%
21,O=S(=O)(NCc1cccnc1)c1ccc(Cl)s1,6.91%
22,NS(=O)(=O)c1cc(C(=O)O)c(NCc2ccco2)cc1Cl,14.7%

row,Compound,"hERG current change (%, negative = inhibition) at 10uM"
1,Brc1cccc(-c2nnc3n2CCC3)c1,2.98%
2,CN(C)C/C=C/C(O)(c1ccccc1)c1ccccc1,-61.5%
3,Cc1cccc(OCC(=O)N2CCN(C(=O)Cc3ccccc3)CC2)c1,-13.2%
4,CCCCC1(C(=O)OC)NC(c2ccc(O)cc2)C2C(=O)N(c3ccccc3)C(=O)C21 (stereo not shown),2.03%
5,CC(=O)Nc1ccccc1C(=O)N1CCN(Cc2ccccc2)CC1,5.02%
6,CCOC(=O)NC(Nc1sc2c(c1C(=O)OC)CCN(C)C2)(C(F)(F)F)C(F)(F)F,-13.2%
7,CC(=O)N1CCC2(CC1)CC(=O)c1cc(OCC(=O)N3CCOCC3)ccc1O2,-10.6%
8,CCCCOc1ccc([N+](=O)[O-])cc1C(=O)O,24.9%
9,COc1ccc(NS(=O)(=O)c2ccc(NC(=O)Cc3cccs3)cc2)cc1,12.7%
10,Cc1ccccc1NC(=O)CCN1CCN(C/C=C/c2ccccc2)CC1,-78.9%
11,CCOC(=O)N1CCN(C(=O)Cn2c(C)cc3ccccc3c2=O)CC1,3.68%
12,COc1cccc(-c2nnc(SCc3nc4ccccc4s3)n2C)c1,-29%
13,Cc1ccccc1NC(=O)CSc1nc(N)c(C#N)c(-c2cccs2)c1C#N,6%
14,CCc1nc(C)c(C#N)c2cc(OC)c(OC)cc12,1.21%
15,O=C(O)C(=O)O.c1ccc(OCCN2CCOCC2)cc1,12%
16,CCC1CCc2sc(C(=O)N(C)CC(=O)Nc3ccc(OC)cc3)cc2C1 (stereo not shown),-18.2%
17,CCOC(=O)c1sc(NC(=O)c2ccc3ncsc3c2)nc1C,10.8%
18,COc1ccc(Cc2c(O)[nH]c(=S)[nH]c2=O)cc1,13.8%
19,COc1ccc(Nc2nc(NCCN3CCOCC3)nc(Nc3ccc(OC)cc3)n2)cc1,-78.2%
20,CCN(CC)CCCn1c(=S)[nH]c2cc(Cl)ccc2c1=O,-68.7%
21,O=C1C2CCCN2C(=O)N1CCCCN1CCN(c2cccc(C(F)(F)F)c2)CC1 (stereo not shown),-60.9%
22,Fc1ccccc1N1CCN(Cc2ccc3c(c2)OCO3)CC1,-26.8%

row,Compound,"hERG current change (%, negative = inhibition) at 10uM"
1,CCOc1ccc(N2CC(O)(c3cccs3)[N+]3=C2CCCC3)cc1.[Br-] (stereo not shown),-69.7%
2,Cc1ccc(CN2CCSCC2)cc1,17.4%
3,Cc1[nH]c2ccccc2c1C(=O)CN1CC=C(c2ccccc2)CC1,-52.4%
4,O=C(COc1cccc(-n2cnnn2)c1)Nc1ccc([N+](=O)[O-])cc1,-43.6%
5,CC(C)c1ccc(O)c(NC(=S)NC(=O)c2cccnc2)c1,11%
6,CCC(C)N(C)Cc1cccc(C2(O)CCN(S(=O)(=O)c3ccc(F)cc3)CC2)c1 (stereo not shown),-69.3%
7,CCOC(=O)c1cc2c(=O)n3ccccc3nc2n(CCOC)c1=NC(=O)c1ccncc1,-51.3%
8,O=C(Nc1ccccc1N1CCN(c2ccccc2)CC1)c1ccccc1F,8.96%
9,CCCCCCCNC(=O)C1(CC2CC(c3cccc(Br)c3)=NO2)CCN(C(=O)C2(C)CC2)CC1 (stereo not shown),-26%
10,Cc1c(NC(=O)COC(=O)C2CC3C=CC2C3)c(=O)n(-c2ccccc2)n1C (stereo not shown),13.2%
11,S=c1[nH]nc(-c2ccncc2)n1/N=C/C(Cl)=C\c1ccccc1,23.3%
12,CS(=O)(=O)N1CCc2cc(S(=O)(=O)N3CCCCC3)ccc21,-14.8%
13,COc1ccccc1NC(=O)N1CCN(c2cc(-c3ccccc3)nc3ncnn23)CC1,-68.3%
14,Cc1noc(C)c1C(=O)Nc1nc(-c2ccccc2Cl)cs1,-0.869%
15,Cc1cccc(NC(=O)CSc2nccn2Cc2ccco2)c1,0.772%
16,Cc1ccc(NS(=O)(=O)c2ccc(C(=O)NCc3ccccn3)cc2)cc1,18.8%
17,CCSc1sccc1C1C(C#N)=C(N)N(c2cccnc2)C2=C1C(=O)CCC2 (stereo not shown),-31.5%
18,CN(C(=O)COC(=O)c1cc(F)c(F)cc1Cl)c1ccccc1,0.987%
19,Clc1cc(Br)ccc1OCCCNCc1ccccc1.O=C(O)C(=O)O,-30.1%
20,O=C1CSc2ccccc2N1Cc1ccc(F)cc1,-38.4%
21,CCCCC[C@H]1CN(Cc2ccc(OC)cc2)C(=O)[C@@H]1CC(=O)NCc1ccccc1,-38.6%
22,CCCCCN(C(=O)CCC(=O)OCc1cccc(Cl)c1)c1c(N)n(CCCC)c(=O)[nH]c1=O,8.16%

row,Compound,"hERG current change (%, negative = inhibition) at 10uM"
1,COc1ccc(CNCCC(c2ccc(OC(C)C)cc2)c2ccccc2OC)cc1 (stereo not shown),-66.1%
2,CC1(C)Cc2c(sc(NC(=O)c3ccc(S(=O)(=O)N4CCCCCC4)cc3)c2C#N)C(C)(C)N1,-65.8%
3,CC(=O)Nc1ccc(NC(=O)CSc2nnnn2C2CCCCC2)cc1,-8.79%
4,CCOC(=O)C(C)On1c(-c2ccccc2)nc2ccc([N+](=O)[O-])cc21 (stereo not shown),-51.3%
5,CCCCOCCCNC(=O)N[C@H](C(=O)OC)C(C)C,10.7%
6,Cc1cccc(OCC(=O)NCC(=O)n2nc(C)cc2C)c1,10.5%
7,CC(=O)c1ccc(N2CCN(CC(=O)NCc3ccccc3)CC2)cc1,-44.3%
8,COc1cccc(CN2CC(C(=O)NCc3cccc(N4CCCC4)c3)CCC2=O)c1 (stereo not shown),-5.08%
9,CC(C)Cn1c2nc3ccccc3nc2c2c(=O)n(CCN3CCOCC3)cnc21,-48.1%
10,CC1CCCCN1C/C=C/c1ccccc1[N+](=O)[O-] (stereo not shown),-39%
11,CCOCCCN1C(=O)C(=O)N(CC(=O)N2c3ccccc3NC(=O)CC2C)C1=O (stereo not shown),17.2%
12,Cl.Oc1ccc(Nc2ncnc3c2oc2ccccc23)cc1,-4.8%
13,COCc1cccc(C2=CC(=O)C[C@H](c3ccc(OC)cc3)C2)c1,-20.7%
14,O=C(c1ccc2c(c1)OCO2)N1CCN(c2ccc(C(F)(F)F)cn2)CC1,-55.6%
15,COc1ccccc1Oc1ccc2c(c1)C(=O)N(c1ccccc1)C2=O,-3.59%
16,O=C(NCCCn1ccnc1)c1cc(-c2ccccc2)on1,-16.3%
17,CSCCC(NC(=O)COc1ccccc1)C(=O)N(C)Cc1ccc(F)cc1 (stereo not shown),-50.3%
18,O=C(NCCc1ccccc1)C1CCN(C2CCN(Cc3ccc(CO)o3)CC2)CC1,18.2%
19,Cl.O=C(COc1ccc(Cl)cc1)NCCN1CCCC1,-40%
20,COc1cc(-c2[nH]ncc2CN2CCSCC2)cc(OC)c1OC,-9.26%
21,CN(C)CCCN(C(=O)c1ccc2c(c1)CCCC2)c1nc2cc3c(cc2s1)OCO3.Cl,-71%
22,C/C(=N/NC(=O)c1ccc(Br)o1)c1cccc(NC(=O)c2ccc(F)cc2)c1,-58.9%
